# Screening data from PubChem BioAssay.
# PAFAH1B2 inh: PAFAH1B2 (human) inhibition | P68402 | AID 492953 | recombinant PAFAH1B2, FP-rhodamine activity probe, fluorescence polarization | 340,000 compounds, 1.2% hits | inhibition, % at 3.39 µM;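 active = inhibition above the mean of all tested compounds plus 3 SD, cut at about 24% in these data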;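 also: 0% = enzyme with DMSO and 100% = wells lacking PAFAH1B2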
# PAFAH1B3 FP inh: blocks human PAF acetylhydrolase 1B catalytic subunit 3. Q15102. recombinant PAFAH1B3, FP-rhodamine probe, fluorescence polarization. inhibition, % at 3.39 µM. 340,000 compounds, 0.28% hits;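 active = inhibition above the screen-wide average of all tested compounds plus 3 SD, cut at about 25% in these data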;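 also: 0% = enzyme with DMSO only and 100% = wells lacking PAFAH1B3 protein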
# Target sequence (Q15102 whole entry, looked up): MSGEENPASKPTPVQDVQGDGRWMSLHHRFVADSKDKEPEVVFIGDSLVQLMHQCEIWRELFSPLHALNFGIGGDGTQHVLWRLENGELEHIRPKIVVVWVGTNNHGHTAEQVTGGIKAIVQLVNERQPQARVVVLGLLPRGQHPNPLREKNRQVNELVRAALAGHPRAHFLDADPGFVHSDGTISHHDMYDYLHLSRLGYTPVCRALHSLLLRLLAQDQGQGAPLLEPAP
# pPAFAH inh: pPAFAH (human) enzyme inhibition. Q13093. recombinant pPAFAH, FP-rhodamine probe fluorescence polarization. inhibition, % at 3.39 µM. 330,000 compounds, 1.5% hits. AID 463082;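 active = inhibition above the mean inhibition across the screen plus 3 SD, cut at about 25% in these data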;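 also: inhibitors block binding of the rhodamine activity-based probe so polarization drops; 0% = enzyme with DMSO and 100% = wells lacking pPAFAH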
# PAFAH2 inh: inhibitors of human PAFAH2 | Q99487 | recombinant PAFAH2, FP-rhodamine activity probe, fluorescence polarization | inhibition, % at 3.39 µM | 340,000 compounds, 0.99% hits | AID 492956;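 active = inhibition above the mean over all tested compounds plus 3 SD, cut at about 30% in these data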;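 also: inhibitors block probe labeling of enzyme so polarization drops; 0% = enzyme with DMSO and 100% = wells lacking PAFAH2 protein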
# PKA-R1A activ: activators of PKA-R1A complex; P00514+P68181; PKA-R1A dissociation, Cy5-IP20 fluorescence polarization; scaled: DMSO 0%, 113 µM cGMP 100%; activation, % at 11.4 µM; 340,000 compounds, 0.083% hits; AID 504707;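 active = percent activation above the mean of all tested compounds plus 3 SD, cut at about 19% in these data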;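 also: higher means more PKAc released from R1A so a rise in polarization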
# PKA-R2B activ: PKA-R2B complex activation; activation, % at 11.4 µM; AID 504700; 340,000 compounds, 0.079% hits; PKA-R2B holoenzyme dissociation, Cy5-IP20 fluorescence polarization; R2B truncated from residue 108, S112A mutant; 0% DMSO only, 100% 113 µM cGMP; P22694+P31323;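 active = activation above a cutoff set at the mean over all compounds plus 3 SD, cut at about 18% in these data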;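 also: higher means more holoenzyme dissociation and a rise in polarization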
# Target sequence (P31323 whole entry, looked up, other chains not shown, the tested form may be a part): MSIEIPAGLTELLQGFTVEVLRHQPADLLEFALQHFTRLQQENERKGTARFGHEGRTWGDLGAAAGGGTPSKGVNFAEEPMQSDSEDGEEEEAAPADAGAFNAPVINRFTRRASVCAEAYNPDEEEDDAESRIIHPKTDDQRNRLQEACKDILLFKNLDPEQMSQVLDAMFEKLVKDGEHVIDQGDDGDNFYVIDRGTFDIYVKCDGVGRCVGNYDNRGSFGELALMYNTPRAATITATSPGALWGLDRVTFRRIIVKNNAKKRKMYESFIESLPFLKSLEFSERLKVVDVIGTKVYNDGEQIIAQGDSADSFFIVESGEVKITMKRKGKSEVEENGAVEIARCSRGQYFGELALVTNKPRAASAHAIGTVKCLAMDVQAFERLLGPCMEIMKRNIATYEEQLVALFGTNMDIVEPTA
# PAFAH2 FP conf: confirmation of human PAFAH2 inhibitors. shares compounds with PAFAH2 inh. inhibition, % at 3.39 µM. 2,300 compounds, 65% hits. recombinant PAFAH2, FP-rhodamine activity probe, fluorescence polarization;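 active = mean inhibition over three repeats above a set limit taken from the earlier primary screen, cut at about 30% in these data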;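 also: inhibitor blocks binding of rhodamine activity probe so polarization falls; 0% = enzyme with DMSO and 100% = wells lacking PAFAH2 protein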
# PAFAH1B3 confirm: PAFAH1B3 (human) inhibition, confirmed; inhibition, % at 3.39 µM; 390 compounds, 30% hits; shares compounds with PAFAH1B3 FP inh; recombinant PAFAH1B3, FP-Rh activity-based probe, fluorescence polarization;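 active = average inhibition over triplicate runs above the hit cutoff set in the earlier primary screen, cut at about 25% in these data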;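 also: 0% = enzyme with DMSO and 100% = wells lacking PAFAH1B3 protein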
# R2B FP artifact: FP assay interference, PKA-R2B counter-screen | shares compounds with PKA-R2B activ | FP artifact counterscreen, fluorescence polarization | activation, % at 11.4 µM | 270 compounds, 6% hits; in the data active = activation above about 20%;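 also: Cy5 labelled IP20 peptide probe with compound but no PKA protein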
# PKA-R2B act conf: confirmation of human PKA-R2B complex activators; activation, % at 11.4 µM; AID 504797; shares compounds with PKA-R2B activ; 270 compounds, 9% hits; fluorescence polarization, activation; in the data active = activation above about 19%
# R1A FP artifact: counter-screen for PKA-R1A activators: fluorescence polarization artifacts; shares compounds with PKA-R1A activ; Cy5-IP20 peptide alone, fluorescence polarization artifact counterscreen; activation, % at 11.4 µM; 280 compounds, 7% hits;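 active = mean activation over triplicate runs exceeds the adjusted cutoff derived for the parent primary screen, cut at about 19% in these data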;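 also: no PKA protein present so any polarization rise reflects compound interference; 0% = tracer peptide mix alone and 100% = mix with added PKA catalytic subunit; higher means stronger polarization artifact and likely false positive in parent screen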
# PKA-R1A act conf: confirmation of PKA-R1A complex activators; shares compounds with PKA-R1A activ; Cy5-IP20 fluorescence polarization, PKA-R1A holoenzyme dissociation; activation, % at 11.4 µM; 280 compounds, 9% hits;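 active = mean activation over replicate wells exceeds the adjusted hit threshold taken from the earlier primary screen, cut at about 20% in these data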;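 also: 0% = holoenzyme mix with DMSO only and 100% = cGMP-activated control wells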
# * = called active by the depositor; nt = not tested or not shown. In the library only some 2.6% were active in any assay of this set; here they are far more common.
SMILES,PAFAH1B2 inh,PAFAH1B3 FP inh,pPAFAH inh,PAFAH2 inh,PKA-R1A activ,PKA-R2B activ,PAFAH1B3 confirm,others
C#CCN1C(=O)C2(C(C#N)=C(N)OC(C)=C2C(=O)OCc2ccccc2)c2ccccc21 (stereo not given),5,6,6,0,-10,-1,nt,
Cc1cc(/C=C2\C(=O)NC(=O)N(c3ccc(Cl)cc3)C2=O)c(C)n1-c1sc2c(c1C#N)CCCC2,3,4,13,33*,-9,0,nt,PAFAH2 FP conf=18
Cc1cc(C(=O)OCC(=O)Nc2cccc(F)c2)c(C)n1C1CC1,1,9,6,65*,0,4,nt,PAFAH2 FP conf=51*
COc1cc(/C=C2\C(=O)NC(=O)N(c3ccccc3)C2=O)cc(OC)c1O,5,10,3,-1,-16,1,nt,
CN1CCCC(C(=O)c2ccc(Cl)cc2)C1 (stereo not given),4,13,-1,-2,-18,-8,nt,
CCCCCn1c(NC(=O)c2ccco2)c(C(=O)OCC)c2nc3ccccc3nc21,23,55*,8,3,-7,-6,50*,
Cc1ccc(N2C(=O)NC(=O)/C(=C\c3ccoc3)C2=O)cc1,-4,6,9,3,-2,5,nt,
C#CCNc1ccncc1S(=O)(=O)NC(=O)NC(C)C,2,7,1,-3,10,20*,nt,R2B FP artifact=2;PKA-R2B act conf=2
CC1(C)OC(c2ccccc2)=C/C(=C/C=C2C(=O)NC(=O)NC2=O)O1,-140,-207,-85,-177,3,-14,nt,
c1cncc(C2Nc3cccc4cccc(c34)N2)c1,2,36*,8,-1,-16,3,12,
Cc1ccc2c(c1)=C/C(=C\c1c(O)[nH]c(=S)[nH]c1=O)C(=O)N=2,nt,nt,6,nt,nt,nt,nt,
Cc1cccc(N2C(=O)NC(=O)/C(=C\C=C\c3ccco3)C2=O)c1,12,-2,16,18,5,-3,nt,
CN1CC[C@@]2(C)c3cc(O)ccc3N(C)[C@@H]12,13,40*,nt,3,-13,-12,5,
Nc1c(C(=O)NC2CCCC2)c2nc3ccccc3nc2n1CC1CCCO1 (stereo not given),2,26*,17,7,1,1,15,
CCOC(=O)c1c(N)n(CCCOC(=O)c2ccco2)c2nc3ccccc3nc12,5,10,5,-1,-6,-5,nt,
O=C(O)CC1OCC=C2CN3CCC45C6=CC(=O)C(=O)C([N+](=O)[O-])=C6NC4C1C2CC35 (stereo not given),10,72*,5,9,-4,-3,9,
O=C(COc1ccccc1F)N1CCN(CCN2C(=O)c3cccc4cccc(c34)C2=O)CC1,2,28*,3,2,12,-3,5,
CCOC(=O)c1c(NS(=O)(=O)c2ccccc2)n(CCCOC)c2nc3ccccc3nc12,14,27*,9,-2,2,-2,10,
Cn1cc(/C=C2\C(=O)NC(=O)N(c3ccccc3)C2=O)c2ccccc21,5,7,-1,39*,-3,3,nt,PAFAH2 FP conf=36*
CC1(C)CC(N(CCc2ccccc2)Cc2ccccc2)CCO1 (stereo not given),5,6,-3,2,-8,-1,nt,
Fc1cccc(CCNCc2ccccn2)c1,2,7,-1,-2,-5,4,nt,
O=C(N/N=C\C1C(=O)NC(=S)N(c2ccccc2)C1=O)c1ccc(O)cc1 (stereo not given),12,0,12,12,-18,-6,nt,
Cc1cc(C(=O)OCC(=O)Nc2ccc(F)cc2)c(C)n1C1CC1,0,5,7,43*,-9,1,nt,PAFAH2 FP conf=25
CCOC(=O)c1ccccc1NC(=O)c1c(O)[nH]c(=S)[nH]c1=O,8,2,0,2,19*,1,nt,R1A FP artifact=1;PKA-R1A act conf=1
COCCCn1c(N)c(C(=O)OCCOC)c2nc3ccccc3nc21,-3,11,2,1,-1,5,nt,
SMILES,PAFAH1B2 inh,PAFAH1B3 FP inh,pPAFAH inh,PAFAH2 inh,PKA-R1A activ,PKA-R2B activ,PAFAH1B3 confirm,others
COc1cc2c(cc1OC)-c1c(OC)c(OC)cc3c1[C@H](C2)N(C)CC3,11,34*,-1,19,0,-1,9,
COc1ccc(-n2c(/C=C/c3cccc(F)c3)nc3ccccc3c2=O)c(OC)c1,1,9,nt,-3,-4,-1,nt,
CC(C)(C)n1cccc1/C=C1\C(=O)NC(=O)N(c2ccccc2)C1=O,9,-2,2,50*,1,-3,nt,PAFAH2 FP conf=44*
COC(=O)C1=C(c2c(C)noc2C)C[C@@H]2CC[C@H]1N2C(=O)N1CCCC1,0,-2,-2,-6,20*,-7,nt,R1A FP artifact=3;PKA-R1A act conf=3
COC(=O)C1=C(c2c(C)noc2C)C[C@@H]2CC[C@H]1N2C(=O)NC(C)C,0,1,-1,-4,4,-5,nt,
Cc1cccc(N2C(=O)/C(=C/c3ccc(CN(CCC#N)S(C)(=O)=O)o3)C(=O)NC2=S)c1,0,-3,15,20,-10,-7,nt,
